Read-out in one assay: Decorin, DCN (gene 1634)
The experiment in a line: BSK_MyoF_Decorin: BioMAP Diversity Plus: MyoF Assay for Decorin Biomarker Activity (AID 2284265). The conditions noted are these: primary human lung fibroblasts. A digest of the protocol:
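ELISA readout of decorin, 24 h post-dosing; primary human lung fibroblast (MyoF) culture; gain-of-signal fit vs DMSO baseline.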

Assay [1] is described as follows: BSK_MyoF_SRB: Viability Assessment in the BioMAP Diversity Plus: MyoF Assay (AID 2284267).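 Further: total protein by SRB absorbance in parallel cultures as cytotoxicity measure; cells assessed 24 h after compound addition.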 The conditions noted are these: primary human lung fibroblasts. In outline: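 In this viability endpoint, fibroblasts from human lung are treated for 24 h, TCA-fixed, SRB-stained (0.1%) and read at 560 nm. Gain of signal relative to DMSO defines activity.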
Read-out in assay [2]: Matrix Metallopeptidase 1 (MMP1), MMP1 (gene 4312)
In words: BSK_MyoF_MMP1: BioMAP Diversity Plus: MyoF Assay for Matrix Metallopeptidase 1 (MMP1) Biomarker Activity (AID 2284268). Conditions: primary human lung fibroblasts. In outline: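 Cells: human lung fibroblasts. Exposure: 24 h chemical dosing. Detection: ELISA for MMP1. Analysis: upward fitting against DMSO negative control.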

Read-out in assay [3]: TIMP metallopeptidase inhibitor 1 (TIMP1), TIMP1 (gene 7076)
In words: BSK_MyoF_TIMP1: BioMAP Diversity Plus: MyoF Assay for TIMP metallopeptidase inhibitor 1 (TIMP1) Biomarker Activity (AID 2284269). Conditions: primary human lung fibroblasts. In outline: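 ELISA read-out of TIMP-1 from primary human lung fibroblast cultures 24 h after compound dosing; gain of signal relative to DMSO vehicle baseline defines activity.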

Assay [4] is described as follows: IUF_NPC2c_oligodendrocyte_migration_120hr: Leibniz Research Institute for Environmental Medicine (IUF) 120-hour Neural Progenitor Cell Migration Assay for Oligodendrocyte Migration (NPC2c) (AID 2284297).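 Further: O4-positive oligodendrocyte migration distance divided by radial glia migration distance.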 In outline:
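hNPC spheres (GW 16-19 cortex), PDL/laminin, DMEM/F12 3:1 + 1% N2, 37C. Dosing day 0–5, half feed day 3, DMSO ≤0.1%. Fixed 120 h; O4 ICC + Hoechst, HCI. Readout: mean oligodendrocyte distance from sphere edge / radial glia distance.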

A short description of assay [5]: IUF_NPC2a_radial_glia_migration_120hr: Leibniz Research Institute for Environmental Medicine (IUF) 120-hour Neural Progenitor Cell Migration Assay for Radial Glia Migration (NPC2a) (AID 2284298). A digest of the protocol: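 Hoechst-stained nuclei imaged at 120 h; algorithm maps sphere core by densest nuclei, sets migration edge at density threshold, gives radial glia migration distance (um) per well vs DMSO. hNPC spheres (0.3 mm), PDL/laminin, DMEM/F12 3:1 + 1% N2.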

The nature of assay [6]: IUF_NPC2a_radial_glia_migration_72hr: Leibniz Research Institute for Environmental Medicine (IUF) 72-hour Neural Progenitor Cell Migration Assay for Radial Glia Migration (NPC2a) (AID 2284299). In outline:
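Spheres of human primary neural progenitors migrate on poly-D-lysine/laminin under compound exposure at 37C, 5% CO2. The 72 h radial glia migration distance comes from brightfield images, measured manually.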

Assay [7] in a line: IUF_NPC2b_neuronal_migration_120hr: Leibniz Research Institute for Environmental Medicine (IUF) 120-hour Neural Progenitor Cell Migration Assay for Neuron Migration (NPC2b) (AID 2284300). In outline: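 hNPC spheres, PDL/laminin, DMEM:F12 3:1 + 1% N2, 37C/5% CO2; 7 concentrations + solvent control (DMSO ≤0.1%), 5 d exposure, half-feed day 3. Fix 120 h, TUBB3 ICC, HCI: mean neuron migration distance ÷ glia distance.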

A short description of assay [8]: IUF_NPC3_neuronal_differentiation_120hr: Leibniz Research Institute for Environmental Medicine (IUF) 120-hour Neuronal Differentiation Assay (NPC3) (AID 2284301). In outline: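 Value is percent TUBB3-positive neurons among Hoechst-stained nuclei in the migration area, scored by trained CNN after 120 h differentiation. Primary hNPC spheres on poly-D-lysine/laminin, N2 medium, continuous dosing from day 0, half-refeed day 3; DMSO reference.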

The source holds several records for some structures; these can differ, active in one and inactive in another. Active and inactive are the calls of the source. How the source made its calls: active means hit-call score of the fitted dose curve at least 0.9, where 1 is the maximum; inactive means score below 0.9.

One may read the AC50 as the concentration giving half of the maximal activity seen.

For the compound `C=CC(Cl)CCl` (stereo not given), the outcome with Decorin, DCN (gene 1634) was “inactive”; in [2] it was “inactive”. In addition, the values for the AC50 in [1] and in [3] were 9.58 µM (active) and 0.061 µM (active), respectively.
For the compound `Cc1ccccc1OP(=O)(Oc1ccccc1)Oc1ccccc1`, the concentration at half-maximal activity (AC50) in the assay with Decorin, DCN (gene 1634) is 2.3 µM (active); in assay [1] it was 20 µM (active); in assay [2], 29.6 µM (active); in assay [3] it was 0.0187 µM (active).
Consider `[Cl][Sn]([c]1ccccc1)([c]1ccccc1)[c]1ccccc1`, for which the half-maximal activity concentration (AC50) with Decorin, DCN (gene 1634) is 0.167 µM (active); in assay [1], 1.36 µM (active); in assay [2] it was 0.423 µM (active); in assay [3], 0.355 µM (active).
`c1ccc(-c2cccc(-c3ccccc3)c2)cc1`: the outcome in the assay with Decorin, DCN (gene 1634) was “inactive”; in assay [3], “inactive”. Further, the results for the AC50 in [1] and in assay [2] were 22.5 µM (active) and 8.44 µM (active), respectively.
In the case of `CCCCN(CCCC)C(=S)[S-].CCCCN(CCCC)C(=S)[S-].[Ni+2]`, the outcome in the assay with Decorin, DCN (gene 1634) is “inactive”; in assay [1], “inactive”; in assay [2], “inactive”; in [3], “inactive”.
On to `O=[N+]([O-])c1cccc2ccccc12`, for which the outcome is “inactive” with Decorin, DCN (gene 1634); “inactive” in [1]; “inactive” in assay [2]; “inactive” in assay [3].
Regarding `CC1(C)[C@H](C(=O)O[C@H](C#N)c2cccc(Oc3ccccc3)c2)[C@@H]1/C=C(\Cl)C(F)(F)F`, the outcome is “inactive” with Decorin, DCN (gene 1634); “inactive” in assay [1]; “inactive” in [2]; “inactive” in assay [3]; “inactive” in [4]; “inactive” in assay [5]. In addition, the call in assay [6], in [7] and in assay [8] was inactive. In addition, in assay [2], the half-maximal activity concentration (AC50) was 3.39 µM (active).
As for `O=C1C=CC(=O)c2ccccc21`, the AC50 with Decorin, DCN (gene 1634) was 1.33 µM (active); in [1], 4.69 µM (active); in assay [2], 10.1 µM (active); in assay [3], 4.43 µM (active).
As to `CCOC(=O)CCN(SN(C)C(=O)Oc1cccc2c1OC(C)(C)C2)C(C)C`, the outcome with Decorin, DCN (gene 1634) is “inactive”; in assay [1], “inactive”; in [2], “inactive”; in assay [3] it was “inactive”.
Consider `c1ccc2sc(SNC3CCCCC3)nc2c1`, for which the outcome in the assay with Decorin, DCN (gene 1634) was “inactive”; in assay [1], “inactive”; in assay [2], “inactive”; in assay [3], “inactive”.
With `CC(C=O)Cc1ccc2c(c1)OCO2` (stereo not given), the outcome was “inactive” in the assay with Decorin, DCN (gene 1634); “inactive” in assay [1]; “inactive” in assay [2]; “inactive” in assay [3].
On to `C#CCOC(=O)/C=C(C)/C=C/CC(C)CCCC(C)C` (stereo not given), for which the outcome in the assay with Decorin, DCN (gene 1634) was “inactive”; in [1], “inactive”; in assay [2], “inactive”; in assay [3], “inactive”.
Regarding `CCN(CC)C(=O)C(Cl)=C(C)OP(=O)(OC)OC`, the outcome with Decorin, DCN (gene 1634) is “inactive”; in assay [1], “inactive”; in [2] it was “inactive”; in assay [3] it was “inactive”.
As to `O=c1oc2ccccc2c(O)c1C(CC(O)c1ccc(-c2ccc(Br)cc2)cc1)c1ccccc1` (stereo not given), the AC50 was 9.45 µM (active) with Decorin, DCN (gene 1634); 9.02 µM (active) in [1]; 7.83 µM (active) in assay [3]. For the same compound, the result in assay [2] was inactive.
`CCOC(=O)C(SP(=S)(OC)OC)c1ccccc1` (stereo not given): the outcome with Decorin, DCN (gene 1634) is “inactive”; in assay [1], “inactive”; in [2] it was “inactive”; in assay [3] it was “inactive”.
Take `CC(C)N(C(=O)CCl)c1ccccc1`: the AC50 in the assay with Decorin, DCN (gene 1634) was 6 µM (active); in assay [1] it was 3.67 µM (active); in assay [3] it was 3.53 µM (active). For the same compound, the outcome in assay [2] was inactive.
For `CCC(C)(C#N)N=NC(C)(C#N)CC` (stereo not given), the outcome was “inactive” in the assay with Decorin, DCN (gene 1634); “inactive” in [1]; “inactive” in assay [2]; “inactive” in assay [3].
On to `Cc1ccc(OP(=O)(Oc2ccc(C)cc2C)Oc2ccc(C)cc2C)c(C)c1`, for which the outcome with Decorin, DCN (gene 1634) is “inactive”; in assay [1], “inactive”; in assay [3], “inactive”. In addition, the half-maximal activity concentration (AC50) in assay [2] was 5.97 µM (active).
With `CCOP(=O)(OCC)OC(=CCl)c1ccc(Cl)cc1Cl`, the concentration at half-maximal activity (AC50) in the assay with Decorin, DCN (gene 1634) was 20 µM (active); in assay [1] it was 30.4 µM (active); in assay [2] it was 31.7 µM (active). For the same compound, the result in assay [3] was inactive.
Turning to `CCOP(=S)(OCC)SCS(=O)(=O)C(C)(C)C`, the outcome with Decorin, DCN (gene 1634) is “inactive”; in [1], “inactive”; in assay [2] it was “inactive”; in assay [3] it was “inactive”.
As for `Oc1ccc(Cc2ccc(O)cc2)cc1`, the outcome is “inactive” with Decorin, DCN (gene 1634); “inactive” in [1]; “inactive” in assay [2]; “inactive” in [3].
Consider `CCOP(=S)(OCC)OP(=S)(OCC)OCC`, for which the outcome with Decorin, DCN (gene 1634) was “inactive”; in assay [1] it was “inactive”; in assay [2], “inactive”; in assay [3], “inactive”.
Consider `O=C(O)COc1cc(Cl)c(Cl)cc1Cl`, for which the outcome was “inactive” with Decorin, DCN (gene 1634); “inactive” in assay [1]; “inactive” in assay [2]; “inactive” in assay [3].
As for `Cc1cc(C(C)(C)c2ccc(O)c(C)c2)ccc1O`, the outcome was “inactive” in the assay with Decorin, DCN (gene 1634) and “inactive” in assay [3]. Besides, the AC50 in assay [1] is 13.7 µM (active); in [2], 15.7 µM (active).
On to `CC(C)=CC1C(C(=O)OCc2cccc(Oc3ccccc3)c2)C1(C)C` (stereo not given), for which the outcome with Decorin, DCN (gene 1634) is “inactive”; in [1], “inactive”; in assay [2] it was “inactive”; in assay [3] it was “inactive”.
Consider `O=S(=O)(c1ccc(Cl)cc1)c1cc(Cl)c(Cl)cc1Cl`, for which the outcome with Decorin, DCN (gene 1634) was “inactive”; in assay [1], “inactive”; in [3] it was “inactive”. Further, the AC50 in [2] is 20 µM (active).
In the case of `CCOC(=O)CC(=O)CCl`, the outcome with Decorin, DCN (gene 1634) is “inactive”; in assay [1], “inactive”; in assay [2], “inactive”; in assay [3], “inactive”.
With `N#CCCC(Br)(C#N)CBr` (stereo not given), the outcome was “inactive” in the assay with Decorin, DCN (gene 1634) and “inactive” in assay [2]. In addition, the concentration at half-maximal activity (AC50) was 14.1 µM (active) in assay [1] and 20 µM (active) in assay [3].
For `Oc1c(Br)cc(Br)cc1Br`, the outcome with Decorin, DCN (gene 1634) was “inactive”; in [1], “inactive”; in assay [3] it was “inactive”. The half-maximal activity concentration (AC50) in [2] was 12.4 µM (active).
Take `Cc1ccccc1OP(=O)(Oc1ccccc1C)Oc1ccccc1C`: the AC50 with Decorin, DCN (gene 1634) is 20 µM (active); in [1], 12.8 µM (active); in assay [3], 20 µM (active); in [5], 10 µM (active). The outcome in [2], in assay [4], in assay [6], in assay [7] and in assay [8] was inactive.
Take `Cc1cc(C(F)(C(F)(F)F)C(F)(F)F)ccc1NC(=O)c1cccc(I)c1C(=O)NC(C)(C)CS(C)(=O)=O`: the result in [4], in assay [5], in [6], in [7] and in assay [8] was inactive.
As to `O=C(CCl)NCO`, the outcome was “inactive” with Decorin, DCN (gene 1634); “inactive” in assay [1]; “inactive” in [2]; “inactive” in [3].

For the origin of these results see PubChem BioAssay (EPA / NIEHS).
